# Screening data (PubChem BioAssay)
# In the library only some 1.3% were active in any assay of this set; here they are far more common.
# Gli-Sufu block – Gli-Sufu pathway antagonists, primary screen, luciferase luminescence, Sufu-KO-LIGHT cells, uHTS | hit rate 0.74% among 340,000 | AID 588413, 2011 | Sufu-KO-LIGHT fibroblasts, Gli luciferase reporter luminescence | inhibition, % at 5 µM;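 active = inhibition above about 55%, limit read from the data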;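 also: 0% = DMSO-treated cells and 100% = wells with medium but no cells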
# NCOA2 inhibitor – inhibition of GAL4-SRC2 driven luciferase reporter, primary screen, SRC2 inhibitor project, cell-based, luminescence. Nuclear receptor coactivator 2 (Homo sapiens), Q15596. HEK293 GAL4-SRC2 luciferase reporter. inhibition, % at 9 µM. hit rate 0.17% among 370,000;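 active = inhibition above the mean inhibition of all tested compounds plus 3 SD, set per campaign, cut at about 52% in these data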;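 also: 0% = DMSO treated cells and 100% = cells given Gossypol at 36 µM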
# SRC1 inh – SRC1 coactivator transcriptional activity inhibitors, primary screen, cell-based, luminescence. AID 588354, 2011. HEK293 GAL4-SRC1 luciferase reporter. hit rate 0.12% among 360,000. inhibition, % at 3.6 µM;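 active = inhibition above the campaign mean plus 3 SD, with each screening campaign given its own cutoff, cut at about 60% in these data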;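 also: 0% = DMSO treated cells and 100% = gossypol at 36 µM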
# NCOA3 inh – SRC3 coactivator transcriptional activity inhibitors, primary screen, cell-based, luminescence; HEK293 GAL4-SRC3 luciferase reporter; inhibition, % at 3.6 µM; hit rate 0.17% among 360,000; AID 588352, 2011;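 active = inhibition above a per-campaign cutoff, the mean of all compounds plus 3 SD, cut at about 60% in these data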;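 also: 0% = DMSO-treated cells and 100% = gossypol-treated cells at 36 µM; higher means less SRC3-driven luciferase light from the GAL4 reporter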
# NR2F2 inh – NR2F2 transcriptional activity inhibitors, primary screen, cell-based, luciferase reporter, HEK293T, luminescence. COUP transcription factor 2 (Homo sapiens), P24468. hit rate 0.7% among 370,000. HEK293T NGFI-A luciferase reporter. inhibition, % at 8.6 µM. AID 686940, 2013;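 active = inhibition above a per-plate cutoff, mean inhibition of test wells between control levels plus 3 SD, cut at about 38% in these data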;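 also: cells cotransfected with COUP-TFII expression vector driving the NGFI-A reporter; 0% = median of COUP-TF2 test wells and 100% = reporter-only cells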
# LRH-1 inv ag – LRH-1 (NR5A2) inverse agonists, primary screen, cell-based, luminescence, HEK293T, StAR-luciferase reporter; LRH-1 transfected, 24 h; inhibition, % at 3.6 µM; hit rate 0.13% among 360,000; AID 602396, 2012;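 active = inhibition above the mean inhibition of all tested compounds plus 3 SD, cut at about 73% in these data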;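 also: 0% = DMSO wells and 100% = reporter-only cells lacking LRH-1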
# Gli-Sufu confirm – Gli-SUFU pathway antagonists, confirmation, single concentration, luciferase luminescence, Sufu-KO-LIGHT cells; shares compounds with Gli-Sufu block; Gli luciferase reporter; inhibition, % at 5 µM; hit rate 40% among 2,500; AID 602428, 2012;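 active = mean inhibition at 5 µM reaching about 45%, limit read from the data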;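 also: plate controls were DMSO-treated cells for no effect and wells lacking cells for full effect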
# SufuKO cytotox – cytotoxicity in Sufu-KO-LIGHT cells, confirmation, cytotoxicity control for Gli-SUFU antagonist project, cell-based, ATP luminescence, single concentration; shares compounds with Gli-Sufu block; cytotoxicity, % at 5 µM; hit rate 32% among 2,500;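 active = mean cytotoxicity at 5 µM above about 25%, limit read from the data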;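 also: cells exposed to compound overnight for roughly 16 to 18 hours; plate controls were DMSO wells with cells for no effect and medium without cells for full effect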
# Wnt3a cs – Wnt3a reporter signal inhibition, confirmation, counter-screen for Gli-SUFU antagonist project, Wnt-LIGHT cells, luminescence, single concentration; Wnt3a-driven luciferase reporter; hit rate 20% among 2,500; inhibition, % at 6.25 µM; shares compounds with Gli-Sufu block;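 active = mean inhibition above about 25%, limit read from the data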
# * marks the source's active call; other numbers are inactive results; · = not tested or not shown.
SMILES,Gli-Sufu block,NCOA2 inhibitor,SRC1 inh,NCOA3 inh,NR2F2 inh,LRH-1 inv ag,Gli-Sufu confirm,SufuKO cytotox,Wnt3a cs
CCOc1ccc(N(CC(=O)Nc2ccc(C)cc2)S(=O)(=O)c2c(C)noc2C)cc1,8,-11,4,14,8,31,·,·,·
COc1ccc(CN2CCN(Cc3cccc(Oc4ccccc4)c3)CC2)c(OC)c1OC,51,-21,6,-7,14,16,25,26*,-46
O=C(CCl)N=c1sccn1Cc1cccc2ccccc12,96*,26,-10,16,-5,37,33,15,-18
CC(=O)C1=C(C)N(Cc2ccc(Br)cc2)C(=S)NC1c1cccc(F)c1 (stereo not drawn),·,-26,·,·,10,·,·,·,·
O=C(Nc1nnc(-c2cccs2)o1)c1cccc(F)c1,50,-22,-1,-30,-4,-16,15,24,-36
CCOc1cc(CN2CCN(CCc3ccccc3)C(CCO)C2)ccc1OC (stereo not drawn),61*,-10,6,9,-12,20,14,5,-19
O=C1N2Cc3ccccc3C2CS(=O)(=O)N1C1CCCC1 (stereo not drawn),·,11,·,·,-12,·,·,·,·
Nc1[nH]c(C(=O)c2ccc(Br)cc2)c(-c2ccc(Cl)cc2)c1C(=O)NCCc1c[nH]c2ccccc12,·,7,·,·,3,·,·,·,·
Cc1ccccc1Nc1nc(NCc2ccco2)c2ccccc2n1,27,-9,-38,-24,-32,-35,·,·,·
CCN(CC)C(=O)CSc1nnc(-c2ccccn2)n1C,·,-19,·,·,-23,·,·,·,·
CC(=Nc1ccc(Cl)cc1N)c1c(O)cc(C)oc1=O,·,-99,·,·,-53,·,·,·,·
COc1ccc2c(c1)c(C(=O)CN1CCN(c3ccccc3)CC1)c(C)n2C,9,·,·,·,·,·,·,·,·
O=C(Nc1ccc(OCc2ccccc2)cc1)c1cccnc1,-14,-49,-66,-16,-20,-2,·,·,·
CC(C)[C@H](NC(N)=O)C(=O)Nc1ccc(F)c(Cl)c1,53,9,-8,23,10,-15,4,1,-6
COC(=O)Cc1[nH]n(-c2nc3ccccc3s2)c(=O)c1C(C)=Nc1ccc(Cl)cc1,86*,4,-21,2,-17,-3,93*,18,104*
COC(=O)c1[nH]c2cc(OC)ccc2c1NC(=O)CN1CCC(C(N)=O)(N2CCCCC2)CC1,75*,-1,-1,-33,-25,1,24,7,-1
Cn1c(SCC(=O)N(Cc2ccccc2)C(C)(C)C)nc2ccccc21,58*,·,-5,12,·,-3,15,4,-15
COc1cccc2[nH]c3c(N4CCN(Cc5ccc6c(c5)OCO6)CC4)ncnc3c12,·,-8,·,·,-14,·,·,·,·
O=C(O)Cn1c(-c2ccccc2)nc2ccccc21,96*,-99,-53,-13,8,6,29,8,5
CCOC(=O)[C@@]12CCC3=C1N(CCC3)C(=O)[C@H](CC(=O)NCc1ccc(OC)c(OC)c1)C2,·,12,·,·,-8,·,·,·,·
O=C(NCc1ccccc1)[C@@H]1CCCN1C(=O)[C@H]1CCCN1C(=O)C1CCCCC1,·,-5,·,·,-5,·,·,·,·
COc1ccccc1NC(=O)c1ccc(S(=O)(=O)N2CCCC2)cc1,-5,-16,13,-10,4,-29,·,·,·
Brc1ccc(-c2csc(N3CCCCCC3)n2)cc1,51,5,-9,-10,4,4,59*,1,27*
CCn1cc(CN2CCC(n3nccc3NC(=O)CCc3ccccc3)CC2)cn1,84*,-9,0,3,5,-15,34,12,9
CCOC(=O)N1CCN(C(=O)C2CCN(S(=O)(=O)N3CCCC3)CC2)CC1,56*,-6,-22,-5,-4,6,20,5,11
SMILES,Gli-Sufu block,NCOA2 inhibitor,SRC1 inh,NCOA3 inh,NR2F2 inh,LRH-1 inv ag,Gli-Sufu confirm,SufuKO cytotox,Wnt3a cs
CCCCOc1ccc(C(=O)C(CN2CCOCC2)c2ccccc2)cc1 (stereo not drawn),3,28,-13,-12,-14,10,·,·,·
CCC(=O)Nc1ccc(NC(=O)CSc2nc3cc4c(cc3cc2C)CCC4)cc1,2,15,-7,13,-7,55,·,·,·
O=[N+]([O-])c1ccc2ncnc(N3CCN(Cc4ccc5c(c4)OCO5)CC3)c2c1,68*,49,61,56,28,30,36,26*,-16
O=[N+]([O-])c1ccc(SN2CCCCC2)c([N+](=O)[O-])c1,·,-35,·,·,1,·,·,·,·
Cc1ccc(S(=O)(=O)N2C[C@@H]3CCCC[C@@H]3[C@@H](C)[C@H]2c2cn(Cc3ccccc3)c3ncccc23)cc1,78*,-14,53,34,-5,9,86*,40*,33*
Nc1ccc(Cn2ccc3c4c(N)nc(N)nc4ccc32)cc1,61*,-7,56,42,31,32,58*,17,41*
O=C(O)c1ccc(NCc2nc3cc4ccccc4cc3[nH]2)cc1,-10,13,-5,6,-17,-16,·,·,·
CC[C@H](C)[C@H]1CNC(=O)C(=O)N1CC1CCN(CC(C)C)CC1,·,-9,·,·,-14,·,·,·,·
Cn1cc(CNCc2cn[nH]c2-c2ccc(F)cc2)c(-c2ccc3c(c2)OCCO3)n1,2,-6,-9,14,-1,-4,·,·,·
CCCCCCC12C(=Cc3cc4c(cc31)OCCO4)c1cc(OC)c(OC)cc1C(CC(=O)NCc1ccccc1)N2C(=O)OC (stereo not drawn),·,9,·,·,-10,·,·,·,·
COC(=O)c1ccc(S(=O)(=O)N2CCC(NC(=O)CCC3CCCC3)CC2)cc1,·,-65,·,·,-5,·,·,·,·
